# Screening results (PubChem)
# IL1B secr inh: qHTS for Inhibitors of Inflammasome Signaling: IL-1-beta AlphaLISA Primary Screen. hit rate 4.7% among 360,000. activity change, % at 57.5 µM. AID 743279, 2014. THP-1 LPS/ATP IL-1B secretion, AlphaLISA, 16 h; active compounds read low; in the data active = activity change below about -50%; inconclusive = mostly about -30% to -49%; note: % is set by controls: 0 for no effect and ±100 for the full control effect
#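 THP-1 cells pretreated 1 hr with compounds (up to 57.5 uM final), then stimulated with LPS (250 ng/mL final) plus ATP (1.25 mM final); secreted IL-1B measured by AlphaLISA after 16 hr, decreased signal indicating inhibition.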
# HepG2 viability: qHTS for Inhibitors of TGF-b: Cytotox Counterscreen | HepG2 CAGA-GFP viability, ATP luminescence, 18 h | hit rate 0.76% among 410,000 | AID 588856, 2011 | Potency, µM (top dose mostly 46.1 µM), inactives show at the top dose activity change, negative = cytotoxicity, usual class: cytotoxic; note: potency is the fitted concentration of half-maximal effect
#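 CellTiter-Glo luminescence gave cytotoxicity after 18 hours at 37 degrees C. The cells were HepG2 CAGA-GFP in 1% FBS DMEM, stimulated with 500 pg/mL TGF-beta after compound addition. %Activity was normalised to no-cell wells (complete cell-killing) and DMSO (no toxicity), and curves were fitted and classified.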
# S-ASM inh: Inhibitors of Secretory Acid Sphingomyelinase (S-ASM): qHTS | placental ASM, HMU-PC fluorogenic substrate, 60 min | Sphingomyelin phosphodiesterase (Homo sapiens), P17405 | Potency, µM (series often up to 57.5 µM), inactives show top-dose activity change, negative = inhibition, hits mostly inhibitors | hit rate 0.006% among 340,000; note: potency is the fitted concentration of half-maximal effect
# Target sequence (P17405 47-631 limits assumed): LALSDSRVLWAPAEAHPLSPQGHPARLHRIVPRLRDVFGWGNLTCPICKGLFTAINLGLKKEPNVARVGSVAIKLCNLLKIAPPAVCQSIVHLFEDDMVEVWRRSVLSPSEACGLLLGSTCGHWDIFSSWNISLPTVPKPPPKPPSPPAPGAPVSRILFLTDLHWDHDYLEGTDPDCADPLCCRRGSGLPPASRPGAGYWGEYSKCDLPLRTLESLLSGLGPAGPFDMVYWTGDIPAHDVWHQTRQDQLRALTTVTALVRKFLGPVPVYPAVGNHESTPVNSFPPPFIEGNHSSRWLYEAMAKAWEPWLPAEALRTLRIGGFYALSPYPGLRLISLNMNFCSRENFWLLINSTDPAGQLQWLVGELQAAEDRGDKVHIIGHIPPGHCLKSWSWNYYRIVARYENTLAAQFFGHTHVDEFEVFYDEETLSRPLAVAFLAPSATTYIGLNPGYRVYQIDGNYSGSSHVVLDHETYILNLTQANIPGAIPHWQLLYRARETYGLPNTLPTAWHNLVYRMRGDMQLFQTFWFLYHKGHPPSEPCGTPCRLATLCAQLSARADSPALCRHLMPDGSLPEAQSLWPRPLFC
#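 Fluorogenic HMU-PC substrate (9 uM final) is turned over by placental ASM in 60 min at 37 C after a 10 min compound preincubation. Reaction ended by alkaline stop (pH 10), with fluorescence read at 386/447 nm.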
# DT40 TDP1 CPT: qHTS for Inhibitors of human tyrosyl-DNA phosphodiesterase 1 (TDP1): qHTS in cells in presence of CPT; hit rate 12% among 420,000; Potency, µM (highest dose often 46.2 µM), for the others: at the top dose activity change, negative = growth inhibition, usual class: inhibitors; AID 686979, 2013; chicken DT40 Tdp1-/-;hTDP1 cells + 20 nM CPT, ATP luminescence, 48 h; note: potency is the fitted concentration of half-maximal effect; % is set by controls: 0 for no effect and ±100 for the full control effect; nearly all actives have a fitted effect of over 55% in size
#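 Chicken DT40 Tdp1-/- cells complemented with human TDP1, 400 cells/well, exposed to compounds plus 20 nM camptothecin for at least 48 h at 37 C; viability read as ATP content by CellTiter-Glo luminescence.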
# TDP1 cell noCPT: qHTS for Inhibitors of human tyrosyl-DNA phosphodiesterase 1 (TDP1): qHTS in cells in absence of CPT; Potency, µM (titrated, usually from 46.2 µM), without a hit: at the top dose activity change, negative = growth inhibition, hits mostly inhibitors; DT40 Tdp1-/- hTDP1 cells, no CPT, ATP luminescence, 48 h; hit rate 15% among 420,000; note: potency is the fitted concentration of half-maximal effect; % is set by controls: 0 for no effect and ±100 for the full control effect; nearly all actives have a fitted effect of over 55% in size
#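 Compound effects on proliferation are scored in DT40 Tdp1-/-;hTDP1 cells in the absence of CPT. ATP levels (CellTiter-Glo luminescence) are recorded after a ≥48 hr, 37 °C incubation.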
# TGFb SMAD3 inh: qHTS for Inhibitors of TGF-b | AID 588855, 2011 | Potency, µM (titrated, usually from 46.1 µM), inactives show top-dose activity, negative = inhibition, actives largely listed as inhibitors | HepG2 CAGA-GFP TGF-b/SMAD3 reporter, GFP fluorescence, 18 h; TGF-beta stimulated, 500 pg/mL final | hit rate 1.2% among 410,000; note: potency is the fitted concentration of half-maximal effect; % is set by controls: 0 for no effect and ±100 for the full control effect; nearly all actives have a fitted effect of over 65% in size
#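 Using HEPG2 CAGA-GFP reporter cells at 1000 cells/well, we pinned test compounds, stimulated with recombinant TGF-beta (500 pg/mL final) and measured total well GFP after 18 h.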
# Active calls of the source: *; i = inactive; ? = inconclusive; / = no result shown. Shown are actives, neighbours in structure and some others; about 19% of the full set was active somewhere. Unless noted, calls come from the whole dose curve; as a rule, active = well fitted curve in the direction sought with a large enough effect; inconclusive = small, poorly fitted or top-dose-only effect, or another doubt; inactive = no such curve, though single readings can be large; an effect the other way counts as inactive or inconclusive.
SMILES,IL1B secr inh,HepG2 viability,S-ASM inh,DT40 TDP1 CPT,TDP1 cell noCPT,TGFb SMAD3 inh
COc1cc(/C=N\NC(=O)c2ccc(-c3ccccc3)cc2)cc(Br)c1O,i,-14.9%,-19.9%,?,?,19.8%
O=C(Nc1ccccc1N1CCN(C(=O)c2ccc(Cl)cc2)CC1)c1ccc(Br)cc1,-16.3,-0.9%,-7.1%,?,-2.2%,4.6%
CC1(C)CC(=O)C=C(N2CCNCC2)C1,-14.5,-6.3%,3.9%,-1.1%,13.7%,7.1%
CC(CCc1ccc(O)cc1)N(C)CCc1ccccc1 (stereo not drawn),-2.5,-19.7%,-1.5%,-27.5%,-3.4%,26.0%
CC(C)(C)OC(=O)N1CCN(C(=O)c2ncn3c2c(=O)[nH]c2ccccc23)CC1,16.0,-3.7%,/,12.5%,13.6%,-0.5%
CC(C)N(C(=O)[C@H]1C[C@H](CC(=O)NCCCN(C)C)C(=O)N2CCc3c([nH]c4cc(CCC(=O)N(C)C)ccc34)[C@]12C)C(C)C,14.8,-16.3%,-2.8%,11.4%,15.8%,20.9%
CC1CC(C)CN(C(=O)c2cccc3c2-c2ccccc2C3=O)C1 (stereo not drawn),1.7,-23.2%,-1.1%,?,?,?
CCOc1cc(OCC)cc(C(=O)Nc2cccc(-c3nc4ccccc4[nH]3)c2)c1,/,14.1µM*,/,10.3µM*,6.51µM*,?
COc1ccccc1C1OC2=C(Nc3ccc([N+](=O)[O-])cc3N2)C1=O (stereo not drawn),-5.8,-0.2%,-8.0%,13µM*,13µM*,-25.3%
Cn1cnnc1SCC(=O)N1N=C(c2ccc(Cl)cc2)CC1c1ccco1 (stereo not drawn),0.0,5.5%,1.5%,?,-14.5%,2.3%
CCOc1cc(NC(=O)C2CCCCC2)c(OCC)cc1NC(=O)c1ccco1,-10.2,-1.9%,70.9%,7.31µM*,?,?
CC(C)c1ccc(S(=O)(=O)N2CCC(C(=O)N3CCN(c4cccc(Cl)c4)CC3)CC2)cc1,8.8,-23.3%,-3.0%,25.9µM*,?,-6.6%
CC(Oc1ccc(Cl)cc1)C(=O)NCCN1C(=O)S/C(=C\c2cccnc2)C1=O (stereo not drawn),-78.0*,-38.8%,-0.4%,20.6µM*,18.4µM*,0.0%
Cc1c(NC(=O)Nc2ccccc2C(F)(F)F)sc2nc3n(c(=O)c12)CCC(C)CC3 (stereo not drawn),/,-19.6%,/,20.6µM*,13µM*,-21.5%
CN(CC(=O)Nc1ccccc1Br)CC(=O)Nc1ccccc1C(F)(F)F,70.1,14.1%,-0.8%,-1.5%,1.3%,-7.4%
CCOc1cc(/C=N/NC(N)=O)ccc1OCC(=O)Nc1ccc(C)c(C)c1,-15.3,6.6%,5.2%,20.6µM*,23.1µM*,-2.2%
O=C(Nc1ccc(F)cc1)Nc1ccc(N2CCOCC2)c2nonc12,?,-16.7%,-2.5%,-16.4%,?,-6.1%
COc1ccc(-c2noc(N3CCC(C(=O)Nc4cc(OC)ccc4OC)CC3)n2)cc1,-20.3,-26.3%,?,20.6µM*,20.6µM*,-14.8%
CCC(C)c1ccc(NC(=S)Nc2ccc(OC)c(OC)c2)cc1 (stereo not drawn),-13.2,-21.2%,-7.3%,?,?,-23.4%
COc1ccc(C(=O)Nc2nc(C)cs2)cc1S(=O)(=O)N1CCOCC1,2.4,3.4%,/,3.4%,3.8%,0.3%
CCOC(=O)c1c(NC(=O)c2ccc(N3C(=O)C4C5C=CC(C5)C4C3=O)cc2)sc2c1CCCC2 (stereo not drawn),-2.2,1.5%,16.1%,?,23.1µM*,7.3%
